Measurements: PubChem BioAssay AID1626 (SRMLSC, 2009)
About 2,000 (0.91%) of roughly 220,000 compounds were called active. Another 2% or so got no clear call; they are omitted. These entries were drawn from the full list. Results with a measured potency or affinity are listed apart. Unmarked numbers belong to inactive results. Rule as the data show it: inconclusive = inhibition above about 80% without an active follow-up result; inactive = below that; test concentration not stated here.

assay: M. tuberculosis H37Rv growth inhibitors, H37Rv strain (AID 1626); conditions: stronger effect = higher value, concentration not given here;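 also: bacteria incubated seven days before Alamar blue readout; 0% = bacteria only wells and 100% = bacteria with antibiotic wells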

| Structure (SMILES) | inhibition |
| --- | --- |
| CN(C)C(CNC(=O)c1cc(S(=O)(=O)N(C)c2ccccc2)ccc1Cl)c1cccs1 (centres undefined) | -3.17% |
| Cc1occc1C(=O)N/N=C/C1=C(N2CCOCC2)C(=C\c2ccc(Cl)cc2)/CC1 | -4.7% |
| O=C(NCc1cccnc1)c1ccc(COc2ccccc2Br)cc1 | 12% |
| O=C(NCCC(=O)N1CCOCCOCCOCCOCC1)OCc1ccccc1 | -3.39% |
| NS(=O)(=O)c1ccc(CNC(=O)c2cc(-c3ccccn3)nc3ccc(Cl)cc23)cc1 | 8.36% |
| CCOC(=O)N1CCN(C(=O)c2ccc3nc4ccc(Cl)cc4c(=O)n3c2)CC1 | 2.6% |
| CCNC(=O)CN1C(=O)NC(Cc2ccccc2)(Cc2ccccc2)C1=O | -0.94% |
| COc1ccc(NC(=O)Nc2ccc(F)cc2F)cc1 | 10.7% |
| COc1ccc(CN2C(=O)CS/C2=N/N=C/c2ccccc2)cc1 | -0.88% |
| CCNC(=S)N(Cc1c(C)noc1C)c1ccccc1 | -11.8% |
| CCOc1cc(/C=N/NC(=O)CSc2nncn2C)ccc1OCc1cccc(C)c1 | 5.11% |
| COc1ccccc1C1C2=C(N=c3s/c(=C/c4cccc(OCC(=O)O)c4)c(=O)n31)c1ccccc1CC2 (centres undefined) | -4.54% |
| COc1ccc(/C=c2/sc3n(c2=O)C(c2ccccc2OC)C2=C(N=3)c3ccccc3CC2)cc1O (centres undefined) | 16.2% |
| COc1cccc(C2C3=C(N=c4s/c(=C\c5ccccc5O)c(=O)n42)c2ccccc2CC3)c1OC (centres undefined) | 5.15% |
| COc1cccc(C2C3=C(N=c4s/c(=C\c5ccc(O)cc5)c(=O)n42)c2ccccc2CC3)c1OC (centres undefined) | 6.52% |
| CCOc1ccc(NC(=O)Nc2ccc(Br)cn2)cc1 | 0.855% |
| CCOC(=O)N1CCN(C(=O)c2ccccc2NC(=O)c2ccc(F)cc2)CC1 | 22.6% |
| COc1ccc(C2/C=C\CN(C(=O)Oc3ccccc3)CC(=O)N2Cc2ccc(F)cc2)cc1 (centres undefined) | 0.77% |
| CC(NC(=O)Cn1c(NCCO)nc2ccccc21)C1CC2CCC1C2 (centres undefined) | -0.5% |
| O=C1C(NS(=O)(=O)c2cccs2)=C(N2CCN(c3ccccc3)CC2)C(=O)c2ccccc21 | 6.53% |

| Structure (SMILES) | inhibition |
| --- | --- |
| O=C1C(NS(=O)(=O)c2cccs2)=C(N2CCN(c3cccc(Cl)c3)CC2)C(=O)c2ccccc21 | 72.6% |
| COc1ccccc1N1C(=O)C2CC=CC(C)C2C1=O (centres undefined) | -9.33% |
| Cc1sc2nc(CN3CCOCC3)nc(N3CCOCC3)c2c1C | -5.18% |
| Cc1sc2nc(CN3CCOCC3)nc(Cl)c2c1C | 1.93% |
| COC(=O)C1(C(F)(F)F)N=C2Sc3ccccc3N2C(N2CCOCC2)=N1 (centres undefined) | -2.56% |
| N#Cc1ccc(-c2ccc(OCC(=O)NCCc3ccccc3)cc2)cc1 | 7.81% |
| COc1ccc(CCNC(=O)COc2ccc(-c3ccc(C#N)cc3)cc2)cc1 | -19.4% |
| CN(C)c1ccc(NC(=O)N2CCOCC2)cc1 | -3.81% |
| N#Cc1c(NC(=O)CN2C(=O)c3ccccc3C2=O)oc(-c2ccccc2)c1-c1ccccc1 | -4.11% |
| Cc1[nH]c2ccccc2c1C(=O)C(=O)NCC1CCCO1 (centres undefined) | 7.05% |
| Brc1ccc(-c2csc(Nc3nc(-c4ccc(Br)cc4)cs3)n2)cc1 | 7.47% |
| CCCOc1ccc(-c2nc(-c3ccc(N)cc3)cs2)cc1 | 1.99% |
| Cc1ccc(-c2csc(-c3ccncc3)n2)cc1 | -6.57% |
| Brc1ccc(-c2csc(-c3ccncc3)n2)cc1 | 40.3% |
| Cc1nc(N2CCN(c3ccccc3)CC2)[nH]c(=O)c1CCC(C)C | 6.58% |
| Nc1nc(SCC(=O)N2CCCc3ccccc32)n(-c2ccccc2)n1 | -0.56% |
| CCC1S/C(=N\S(=O)(=O)c2cccs2)N(C2CCCCC2)C1=O (centres undefined) | -5.04% |
| CC1(C)Cc2c(sc(NC(=O)Cc3ccccc3)c2C#N)CO1 | -0.57% |
| O=C(NC1CCCCC1)N(Cc1nc2ccccc2c(=O)[nH]1)C1CCCCC1 | 12.6% |
| Cc1ccc(Oc2nc(CN3CCOCC3)nc3sc4c(c23)CCC(C)C4)cc1C (centres undefined) | 40.8% |

| Structure (SMILES) | inhibition |
| --- | --- |
| Cc1cccc(Oc2nc(CN3CCOCC3)nc3sc4c(c23)CCCC4)c1 | 14% |
| O=C(Nc1ccc2c3c(cccc13)CC2)c1cccc([N+](=O)[O-])c1 | 2.05% |
| COC(=O)[C@H](CC(C)C)NC(=O)NCc1ccc(Cl)cc1 | -2% |
| CCC(CC)NC(=O)/C=C/c1ccccc1Cl | -14.3% |
| O=C(/C=C/c1ccccc1Cl)NCc1ccccc1 | -0.07% |
| CC(Cc1ccccc1)NC(=O)/C=C/c1ccc(Cl)cc1 (centres undefined) | -0.45% |
| CCOC(=O)Nc1ccc2c(c1)nc(CN1CCOCC1)n2C | -2.73% |
| CN(C)CCCN(C(=O)c1ccc2c(c1)CCCC2)c1nc2ccc(F)cc2s1 | 62.6% |
| Cc1ccc2nc(N(CCCN(C)C)C(=O)c3ccc(S(=O)(=O)N(C)C)cc3)sc2c1 | -7.66% |
| N#Cc1cnn2c1nc(N1CCOCC1)c1ccccc12 | 3.61% |
| O=C(O)c1ccc(/C=N/NC(=O)c2ccc(NS(=O)(=O)c3cccs3)cc2)cc1 | 7.29% |
| CC(=O)/C(=C/N(C)C)C(=O)Nc1ccc(Cl)cc1Cl | 5.27% |
| CN(C)CCNC(=S)Nc1ccc(Cl)cc1Cl | 3.74% |
| Cc1cc(=O)n2nc(N3CCC(C(=O)N4CCN(C)CC4)CC3)sc2n1 | -6.22% |
| CCN(CC)S(=O)(=O)c1ccc(C)c(NC(=O)Cn2cnc3cc([N+](=O)[O-])ccc3c2=O)c1 | -5.31% |
| O=C(CSc1nnc(-c2ccccc2)o1)N1CCc2ccccc2C1 | 0.6% |
| COc1ccc(-c2nnc(SCC(=O)N3CCc4ccccc4C3)o2)cc1 | 55.5% |
| COc1cccc(CNc2ccc(F)c(Cl)c2)c1OC | 9.35% |
| COc1ccc(NC(=O)C(OC)c2ccccc2)cc1Cl (centres undefined) | 4.82% |
